Reference: PubChem BioAssay (NCI)
About 83,000 compounds went through this panel and 20% of them were active in at least one assay; those are over-represented in the sample as a whole.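 Plates (96-well) were seeded with cells, treated with compound at one concentration, and incubated for 48 hours before percent growth was determined.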 Unmarked numbers belong to inactive results. The source made the active and inactive calls. Rule for the calls: active = growth percent below 10; inactive = the rest.

What follows are molecules tested on T-47D breast (assay: NCI-60 one-dose screen, 48 h (100 = growth as untreated, 0 = no growth, -100 = all killed)). Conditions: 10 µM.
`O=C(N/N=C/c1ccc(Cl)cc1)c1ccccc1Nc1cccc(C(F)(F)F)c1` showed a growth of 109%. With `O=C(CSc1nccc(Nc2cccc3ccccc23)n1)c1ccc(Cl)cc1` the growth was 76.1%. `O=C(CSc1nnc(-c2cccnc2SCc2ccccc2)o1)Nc1nc(Cl)cc(Cl)n1` showed a growth of 98.5%. `Nc1nc(N)c(N)c(Nc2ccc(CCO)cc2)n1` showed a growth of 102%. `O=C(CNc1nnc(-c2cccnc2SCc2ccccc2)s1)Nc1nc(Cl)cc(Cl)n1` gave a growth of 79.3%. `CN(C)c1ccc(/C=N/NC(=O)c2ccccc2Nc2cccc(C(F)(F)F)c2)cc1` gave a growth of 75.6%. `CN1C(=O)C2(Nc3cc(Cl)ccc3S2)c2cc(Cl)ccc21` (stereo not given) showed a growth of 71.6%. `CC(C)(C)OC(=O)N1CCc2c(sc3ncnc(N/N=C/c4cccc5ccccc45)c23)C1` showed a growth of 12.6%. For `COc1cc(CNC(=O)C2CSC3(C)c4ccccc4C(=O)N23)cc(OC)c1OC` (stereo not given), the growth was 87.2%. Work on `c1ccc(CSc2ncccc2-c2nnc(SCCN3CCOCC3)o2)cc1` yielded a growth of 101%. In the case of `CC[N+](CC)=c1ccc2nc3c(cc(NCc4ccccc4)c4ccccc43)oc-2c1`, the growth is reported as -55.9% (active). Molecule `N#CC1=CC2CN(Cc3ccccc3)C1C1C(=O)N(c3ccccc3)C(=O)C21` (stereo not given) has a growth of 99.5%. `COc1ccc(-c2nn(-c3cccc(Cl)c3)cc2-c2nc(N)[nH]c(=O)c2C#N)cc1` showed a growth of 58.7%. In the case of `COc1cc2cc(Oc3ccc(NC(=O)Nc4ccc(Cl)c(C(F)(F)F)c4)cc3)c(C)nc2cc1OC`, the growth is reported as 21.4%. Molecule `COc1cc2cc(Oc3ccc(NC(=O)Nc4ccc(Cl)c(Cl)c4)cc3)c(C)nc2cc1OC` has a growth of 60.9%. `COc1cc(-c2nn(-c3cccc(NC(=O)NCCNS(=O)(=O)c4ccc(Cl)cc4)c3)cc2-c2ccncc2)ccc1Cl` was tested, and the growth was 23.8%. In the case of `O=C(N/N=C/c1c(Cl)cccc1Cl)c1ccccc1Nc1cccc(C(F)(F)F)c1`, the growth is reported as 94.4%. In the case of `CC(=O)Nc1ccc(CC[C@H]2CCC/C=C/[C@@H]3C[C@H](O)C[C@H]3[C@H](O)/C=C/C(=O)O2)cc1`, the growth is reported as 7.42% (active). For `Cc1cc(Cl)ccc1Nc1nc(C(F)(F)F)ccc1C(=O)N/N=C/c1c(Cl)cccc1Cl`, the growth was -13.3% (active). For `CCOC(=O)CC(S(=O)(=O)c1ccccc1)S(=O)(=O)c1ccccc1`, the growth was 88.1%. With `Cc1cc(Cl)ccc1Nc1nc(C(F)(F)F)ccc1C(=O)N/N=C/c1cccc(O)c1` the growth was 39.8%. With `CC(C)=CCC/C(C)=C/CC/C(C)=C/CC/C=C(\C)CC/C=C(\C)CCC(=O)Nc1ccn(C2OC(CO)C(O)C2(F)F)c(=O)n1` (stereo not given) the growth was 41%. Work on `COc1ccccc1/C=N\N/C(N)=N\N=C\c1ccccc1OC` yielded a growth of 60.9%. In the case of `Cc1cc(CCNC=O)c(C)c2c1sc1ccccc12`, the growth is reported as 92.8%. `COc1ccc(-c2nc(-c3nc4ccc(C)cc4[nH]3)cc3c2[nH]c2ccccc23)cc1` gave a growth of 32.7%. With `Cc1ccc(/C=C2/C(=O)N(C)c3ccc(S(=O)(=O)Nc4ccc(C(C)(C)C)cc4)cc32)s1` the growth was 80.5%. For `c1ccc(/C(=N\Nc2ccc3ccccc3n2)c2ccccn2)cc1`, the growth was 16.5%. `NC(N)=N/N=C(\N=Nc1ccccc1)c1ccc(Cl)cc1` showed a growth of 20.4%. `COc1cc(NC(=O)Nc2cnc(Nc3ccc(N4CCOCC4)cc3)nc2Oc2cccc(OC)c2)cc(OC)c1` showed a growth of 49.6%. `COc1cc(-c2nn(-c3cccc(NC(=O)CCN4CCN(c5ccccc5)CC4)c3)cc2-c2ccncc2)ccc1Cl` was tested, and the growth was 17.5%. In the case of `OCC1OC(n2ccc3c(NO)ncnc32)C(O)C1O` (stereo not given), the growth is reported as -18.9% (active). Work on `CCOC(=O)C1C(C(=O)OCC)C2C(=O)C3C(C(=O)OCC)C(C(=O)OCC)C3C(=O)C12` (stereo not given) yielded a growth of 100%. `CCCCN(CCCC)C(=O)[C@H](CC)[C@@H]1CC[C@@H](C)[C@@H]([C@H](C)[C@@H](O)[C@@H](C)C(=O)[C@H](CC)C2O[C@]3(C=CC(=O)[C@]4(CC[C@@](C)([C@H]5CC[C@](O)(CC)[C@H](C)O5)O4)O3)[C@H](C)C[C@@H]2C)O1` (stereo not given in full) gave a growth of 20.7%. Molecule `COc1ccc(Cl)cc1Nc1nc(C(F)(F)F)ccc1C(=O)N/N=C/c1ccc(Cl)cc1` has a growth of 37.6%. `CCCc1nc(C(C)(C)O)c(C(=O)O)n1Cc1ccc(-c2ccccc2-c2nn[nH]n2)cc1` showed a growth of 82.1%. `O=C(COc1cccc(/C=C2\CSc3ccccc3C2=O)c1)c1ccc(Cl)cc1` was tested, and the growth was 57.8%. With `O=C(COc1cccc(/C=C2\CSc3ccc(Cl)cc3C2=O)c1)c1ccc(Cl)cc1` the growth was 45.2%. `O=C(CCl)Nc1ccc(Cc2ccc(NC(=O)CCl)cc2)cc1` gave a growth of 14.7%. In the case of `O=C1CSC(=S)N1/N=C/c1ccc(Cl)s1`, the growth is reported as 102%. For `CCc1ccc(C2=NN(c3ccc(S(C)(=O)=O)cc3)C(=O)CC2)cc1`, the growth was 41.4%.
